Bioassay records (PubChem BioAssay)
This is a sample that favours compounds with a hit; in the whole collection about 10% have one here.
FLuc inh: Photinus pyralis luciferase inhibition; P08659; purified P. pyralis luciferase, luminescence, biochemical; Potency, µM (top dose mostly 115 µM), hits mostly inhibitors; actives 2.5% (n = 76,000); AID 1347043; also: nearly all actives have a fitted effect of over 65% in size
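Biochemical qHTS: compound (6-point titration) added to 10uM D-luciferin plus 10uM ATP in Tris acetate pH 7.5 buffer with Mg, Tween-20 and BSA, then purified enzyme at 10nM; light output imaged.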
3T3 cytotox: kills NIH 3T3 cells; NIH 3T3 viability, CellTiter-Glo ATP luminescence, 48-72 h; Potency, µM (highest dose often 96.7 µM), for inactives: at the top dose activity change, negative = cytotoxicity, most hits filed as inhibitors; actives 4.3% (n = 94,000); also: nearly all actives have a fitted effect of over 55% in size
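Viability of NIH 3T3 cells after 48 or 72 hr compound treatment at 37 °C was assessed by CellTiter-Glo, with luminescence imaged following a 10 min room-temperature step.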
NPR1 antag: human Npr1 receptor antagonism. Potency, µM (titrated, usually from 46.3 µM), without a hit: at the highest dose activity change, negative = inhibition, usual class: inhibitors. actives 1.6% (n = 76,000). P16066. HEK293 hNpr1 GloSensor cGMP, ANP-stimulated luminescence; calls by dose curve; also: nearly all actives have a fitted effect of over 60% in size
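Compound pre-incubated 30 min at room temperature on GloSensor-loaded HEK293 cells stably carrying hNpr1 and the pGS-40F cGMP biosensor. Stimulation uses hNppA at 0.1 nM final; luminescence is taken at baseline and 20 min post-agonist.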
HEK cytotox: HEK 293 cell cytotoxicity | HEK 293 viability, ATP luminescence (CellTiter-Glo), 48-72 h | Potency, µM (series often up to 115 µM), for inactives: top-dose activity change, negative = cytotoxicity, actives largely listed as inhibitors | actives 6.6% (n = 94,000); also: nearly all actives have a fitted effect of over 60% in size
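HEK 293 seeded at 250 cells/well receive compound via pintool. After 48 or 72 hr at 37 degree Celsius, 5% CO2 and 95% humidity, CellTiter-Glo is dispensed and luminescence read following 10 min at room temperature.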
GPT2 inh: GPT2 alanine aminotransferase inhibition; Recombinant GPT2, coupled pyruvate oxidase/HRP Amplex Red fluorescence; Potency, µM (doses to about 57.7 µM), inactives show top-dose activity change, negative = inhibition, most hits filed as inhibitors; actives 0.25% (n = 100,000); AID 1671188; also: nearly all actives have a fitted effect of over 60% in size
Target sequence (Q8TD30 whole entry, looked up): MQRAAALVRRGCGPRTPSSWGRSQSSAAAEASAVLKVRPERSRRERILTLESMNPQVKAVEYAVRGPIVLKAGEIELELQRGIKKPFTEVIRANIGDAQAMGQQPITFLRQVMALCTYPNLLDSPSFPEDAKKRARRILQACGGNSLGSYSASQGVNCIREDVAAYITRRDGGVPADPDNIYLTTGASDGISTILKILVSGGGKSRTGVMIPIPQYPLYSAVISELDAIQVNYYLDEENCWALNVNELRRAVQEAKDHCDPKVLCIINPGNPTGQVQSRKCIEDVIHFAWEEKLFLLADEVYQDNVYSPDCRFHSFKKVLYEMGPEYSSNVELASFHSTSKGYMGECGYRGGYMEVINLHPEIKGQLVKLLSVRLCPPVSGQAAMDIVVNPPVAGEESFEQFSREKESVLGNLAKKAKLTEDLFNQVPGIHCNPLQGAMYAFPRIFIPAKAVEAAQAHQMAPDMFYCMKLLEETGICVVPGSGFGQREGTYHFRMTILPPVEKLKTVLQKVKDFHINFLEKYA
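Recombinant GPT2 (10ng/uL) with 250uM a-KG and 2mM L-alanine, 30 min at room temperature, in HEPES pH 7.5 buffer. Pyruvate detected by pyruvate oxidase/HRP/Amplex Red fluorescence after 30 min in the dark; AOA (50uM) as positive control.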
* hit, by the source's call; i = inactive; ? = inconclusive; / = no result shown; [ ] = remark or other dose. Unless noted, calls follow the shape of the dose curve; as a rule, active = well fitted curve in the direction sought with a large enough effect; inconclusive = small, poorly fitted or top-dose-only effect, or another doubt; inactive = no such curve, though single readings can be large; an effect the other way counts as inactive or inconclusive. % is scaled to controls: 0 for no effect and ±100 for the full control effect; potency is read from the fitted curve at half-maximal effect.

SMILES | FLuc inh | 3T3 cytotox | NPR1 antag | HEK cytotox | GPT2 inh
COc1ccc(CN2C(=O)[C@H](OC)[C@@H]2C2=CCN(C(=O)c3ccco3)CC2)cc1 | / | -28% | / | ? | ?
Cc1cccc(CN2CCCN(S(=O)(=O)c3cn(C)cn3)C(c3ccccc3)CC(=O)NCC2)c1 (centres undefined) | i | -20% | -12% | i | i
CN1CCC(N(C)C(=O)CC2CCCN(c3cnn(C)c(=O)c3)C2)CC1 (centres undefined) | / | -25% | / | -19% | 2%
CN(C)c1nccnc1OC1CCN(C(=O)c2ccn[nH]2)C1 (centres undefined) | 25µM* | i | -7% | 0% | -10%
OC1(CNCc2csc3ccc(Cl)cc23)CNCCOC1 (centres undefined) | i | -20% | -1% | ? | -9%
Cc1noc(C)c1Cn1cc2c3c(cccc31)[C@H](CC(C)C)N[C@H](C(=O)N1CCOCC1)C2 | i | -21% | 0% | ? | -2%
COc1ccc2[nH]c3c(c2c1)CCNC31CCN(C(=O)Cc2cccnc2)CC1 | i | -21% | 6% | -11% | i
COc1ccccc1-c1ccc2c(C(=O)NCCCc3ccccc3)nn(C)c2n1 | / | ? | / | ? | i
CC1=C[C@@H](CNC(=O)CN(C)C)[C@H](C(C)C)C[C@H]1Cc1nc2ccc(Cl)cc2[nH]1 | i | 89µM* | -4%[70.6 µM] | ? | 4%[88.5 µM]
O=C(Nc1ccc(Cl)cc1)NC1CCN(c2nccc(Nc3ccccc3F)n2)CC1 | / | 40µM* | / | 35µM* | -1%
CN(C)CCOCC1(C)COc2ccc(C(=O)Nc3ccc4[nH]ccc4c3)cc2N1 (centres undefined) | 50µM* | ? | 2%[70.6 µM] | ? | -19%[88.5 µM]
Cc1ccccc1Cc1c(C)nc2c(C(=O)NCCc3noc(-c4cccnc4)n3)cnn2c1C | / | ? | / | 89µM* | -2%
CCn1nc(-c2ccc3c(c2)OCCO3)nc1N(C)C | 40µM* | -10% | 0% | -9% | ?
CN(C)c1cccc(C(=O)NC2CCN(c3cnn(C)c(=O)c3)CC2)c1 | 25µM* | -6% | 3% | i | i
COc1ccc(C(=O)Nc2cccc(-c3nnc4n3CCCC4)c2)cc1OC | i | i | -1% | ? | i
CN(C)Cc1cc(C[C@@H]2C[C@H](NCc3ccccc3O)C2(C)C)no1 | i | ? | -1%[70.6 µM] | 56µM* | 3%[88.5 µM]
CCCCCNC(=O)C1CCN(c2nccc(Nc3ccccc3F)n2)CC1 | / | ? | / | ? | -21%
NC(=O)Cc1c[nH]c2ncc(-c3cccc(F)c3)cc12 | i | 89µM* | -2%[70.6 µM] | -13%[230 µM] | -11%[88.5 µM]
C[C@@H]1CC[C@@]2(OC1)O[C@H]1C[C@H]3[C@@H]4CC[C@H]5C[C@@H](O)CC[C@]5(C)[C@H]4CC(=O)[C@]3(C)[C@H]1[C@@H]2C | / | / | / | / | 2.2µM*
CC(C)c1cc(C(=O)N2CCN(c3ncccc3C#N)CC2)n(C)n1 | i | ? | 6% | -18% | 3%
CSc1ccc(-c2cccc(C(=O)NCC(=O)NC3CCCCCC3)c2)cc1 | / | -26% | / | ? | 2%
C=CCOc1c(OC)ccc2c1CN(Cc1ccccc1)C(=O)CCN2CC(O)Cc1ccccc1 (centres undefined) | / | ? | / | 50µM* | /
Cc1ccc(C(=O)N2CCCC(N3C(=O)c4c(c(C)nn4-c4ccccc4)C3C(C)C)C2)cc1 (centres undefined) | / | ? | / | 45µM* | /
CCNC(=O)c1cccc2c1CCN2C(=O)Nc1ccc(C)cc1 | 0.28µM* | ? | 2.2µM* | ? | 1%
COc1ccc(CNC[C@H]2COCc3nc4cc(C(F)(F)F)ccc4n32)cn1 | i | -21%[138 µM] | -3%[70.6 µM] | -15%[172 µM] | -4%[88.5 µM]
SMILES | FLuc inh | 3T3 cytotox | NPR1 antag | HEK cytotox | GPT2 inh
CC1=C[C@@H](CN(C)C)[C@H](C(C)C)C[C@H]1Cc1nc2ncc(Cl)cc2[nH]1 | i | 71µM* | 1%[70.6 µM] | 79µM* | i
CC(C)CNC(=O)c1cc(-c2ccc(F)cc2)nc2c1cnn2C | / | ? | / | ? | i
NC(=O)c1cccnc1N1CCC(n2cc(-c3ccccc3Cl)nn2)CC1 | i | -24% | -9% | 79µM* | ?
O=C(NCc1cccs1)c1ccc2nnc(Cc3ccco3)n2c1 | / | ? | / | 2%[172 µM] | i
O=C(NCCc1ccc(Cl)cc1)c1ccc2nnc(-c3ccc(OC(F)(F)F)cc3)n2c1 | / | -22% | / | 79µM* | i
CCc1nc(C)c(C(=O)Nc2nn(C)c3cccc(N4CCOC4=O)c23)o1 | i | i | 1% | -6% | -6%
CC(=O)N1CCCn2nc(C)c(-c3ccccc3OCc3ccccc3)c21 | i | ? | -1%[70.6 µM] | ? | -4%[88.5 µM]
OC[C@@H]1CN(CC2CC2)C[C@H]1c1nc(-c2ccncc2)no1 | 35µM* | -11% | 0% | -3% | i
CC(C)c1ccc(NC(=O)[C@@H]2COCC(=O)N2Cc2ccccc2)cc1 | i | ? | -10% | -23% | i
CC1Oc2ccc(NC(=O)Cc3ccc(F)cc3)cc2CN(Cc2ccc(Cl)cc2)C1=O (centres undefined) | i | 28µM* | -24% | 40µM* | -5%
CCOC(=O)C1CCCN(C(=O)c2ccc3oc(-c4ccncc4)nc3c2)C1 (centres undefined) | / | ? | / | ? | -4%
CN(Cc1ccc(-c2ccccc2)cc1)C(=O)C1CC1 | 50µM* | ? | ? | ? | i
CC(C)n1nc(OC(C)(C)C(=O)NCC2CCOCC2)c2cc(CN3CCOCC3)ccc21 | i | ? | 4% | -10% | -6%
COc1ccc(-c2nnc(C[C@@H]3C[C@@H](C(C)C)[C@H](CNCc4ccncc4)C=C3C)o2)cc1 | i | ? | ? | 25µM* | i
O=C1NC2(CCCN(Cc3ccc(F)cc3)C2)COc2ccccc21 (centres undefined) | i | ? | 16% | ? | 1%
COc1ccc(-c2cc(N3CCN(C(=O)c4ccc(C)cc4C)CC3)n[nH]2)cc1 | i | ? | ? | 40µM* | 5%
COc1ccc(-c2c(C(=O)NCc3ccc(F)cc3)nc3sccn23)cc1 | / | ? | / | ? | i
O=C(Cc1ccccc1)NC1CCCc2c1[nH]c1ccccc21 (centres undefined) | i | 22µM* | -1% | ? | i
O=C(CN1CC(=O)NC1=O)NCc1noc(-c2ccc3c(c2)OCO3)n1 | i | -9% | 10% | ? | i
CCN1c2cc(C(=O)Nc3cc(F)cc(F)c3)ccc2C(=O)N2CCCCC21 (centres undefined) | i | 28µM* | -12% | 35µM* | -9%
Cc1ccc(C2NC(=O)N(CC(=O)Nc3cc(F)cc(F)c3)C3=C2C(=O)OC3)cc1 (centres undefined) | i | ? | -26% | ? | 2%
CCCc1ncncc1C(=O)N1CCCC(CCc2ccc(F)cc2)C1 (centres undefined) | i | ? | 1% | ? | i
COc1cc(NC(=O)Cn2c(-c3cnccn3)nc(C)c(C)c2=O)cc(OC)c1OC | i | -13% | -19% | -33% | i
